The list is not random: actives were taken first. Their share in the collection is about 0.44%.
PolyA inhibitor = polyadenylation inhibitors in yeast reporter cells, primary screen, luminescence, S. cerevisiae. S. cerevisiae SKY197-pL101 polyadenylation reporter, beta-gal luminescence; efflux-impaired pdr1/pdr3 knockout yeast; score 100 = 6 SD above DMSO. activity score, % at 12 µM. 0.02% of 300,000 active. AID 1875, 2009;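 active = lowest replicate activity score at least 50, where 100 means six control SD above control mean; inconclusive = lowest score under 50 but half or more replicates reach 50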;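 note: yeast exposed to compound for 9 h at 30 °C; higher score means more reporter readthrough which indicates perturbed polyadenylation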
ABCB6 inh 2 = ABCB6 transporter inhibitors, primary screen, K562-ABCB6 cells, flow cytometry, MLPCN library; K562-ABCB6 porphyrin accumulation, 1 h; active compounds read low; fluorescence ratio to DMSO, % at 10 µM; ATP-binding cassette sub-family B member 6 (Homo sapiens), Q9NP58; 0.19% of 360,000 active;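 active = fluorescence ratio to DMSO below 75%, the collection mean minus 3 SD; inconclusive = too few cells collected in the well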;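 note: signal is porphyrin accumulated inside mitochondria; lower ratio means ABCB6 inhibition with less porphyrin fluorescence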
VLA-4 inh = inhibition in human VLA-4 binding assay, primary screen, VLA-4 allosteric modulator project, MLPCN library, flow cytometry, VLA-4 expressing cells; Integrin alpha-4 (Homo sapiens), P13612; ligand binding flow cytometry; inhibition, % (about 7 µM as worked out from the volumes in the protocol); 0.2% of 330,000 active; in the data active = inhibition above about 50%
Target sequence (P13612 whole entry, looked up): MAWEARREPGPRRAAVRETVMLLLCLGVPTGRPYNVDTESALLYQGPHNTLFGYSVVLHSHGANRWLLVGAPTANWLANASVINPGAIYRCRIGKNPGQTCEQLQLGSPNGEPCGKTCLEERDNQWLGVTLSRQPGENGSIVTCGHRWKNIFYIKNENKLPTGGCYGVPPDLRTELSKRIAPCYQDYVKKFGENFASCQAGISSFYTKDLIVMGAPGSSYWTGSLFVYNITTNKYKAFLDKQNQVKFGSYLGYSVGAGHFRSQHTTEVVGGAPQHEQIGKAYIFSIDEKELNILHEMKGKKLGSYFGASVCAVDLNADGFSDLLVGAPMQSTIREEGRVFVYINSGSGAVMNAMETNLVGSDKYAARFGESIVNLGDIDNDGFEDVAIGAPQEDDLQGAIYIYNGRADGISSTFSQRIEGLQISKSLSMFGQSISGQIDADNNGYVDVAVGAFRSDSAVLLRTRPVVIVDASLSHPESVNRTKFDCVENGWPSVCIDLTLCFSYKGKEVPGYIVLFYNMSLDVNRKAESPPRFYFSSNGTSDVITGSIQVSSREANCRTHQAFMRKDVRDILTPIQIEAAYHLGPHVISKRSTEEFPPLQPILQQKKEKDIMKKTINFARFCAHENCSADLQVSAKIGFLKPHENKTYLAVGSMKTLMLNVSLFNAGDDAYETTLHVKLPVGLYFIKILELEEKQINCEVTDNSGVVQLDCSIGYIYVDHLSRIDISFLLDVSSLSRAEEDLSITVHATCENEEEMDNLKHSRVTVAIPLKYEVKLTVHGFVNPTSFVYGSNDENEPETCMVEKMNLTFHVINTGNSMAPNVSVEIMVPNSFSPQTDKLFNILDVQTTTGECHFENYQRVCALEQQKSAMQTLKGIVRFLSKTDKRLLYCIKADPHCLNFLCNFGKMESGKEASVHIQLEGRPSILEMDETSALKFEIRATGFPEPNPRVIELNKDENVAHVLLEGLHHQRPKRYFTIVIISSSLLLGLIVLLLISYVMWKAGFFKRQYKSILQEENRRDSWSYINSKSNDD
GASC-1 inh = inhibitors of GASC-1 histone demethylase, primary screen, biochemical, fluorescence, DELFIA europium | GST-JMJD2C(1-420) H3K9me3 demethylation | inhibition, % at 2.35 µM | 0.069% of 330,000 active | AID 2099, 2009;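 active = more than half of a compound's replicate wells show inhibition beyond 50%, single wells judged on their own value; inconclusive = some, but no more than half, of replicates pass 50% inhibition; inactive = no replicate passes 50% inhibition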;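 note: signal counts dimethyl H3K9 product captured on neutravidin plate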
VLA-4 mod pick = retest of VLA-4 allosteric modulators, confirmation, cell-based, cherry-picked plates, U937, HUTS-21 LIBS antibody. U937 cells, HUTS-21 LIBS mAb binding, flow cytometry; LDV ligand present at threefold Kd. inhibition, % at 6.7 µM. 2% of 1,300 active. shares compounds with VLA-4 inh; in the data active = inhibition above about 40%
ABCB6 inh CP1 = ABCB6 transporter inhibitors, confirmation, K562-ABCB6 cells, flow cytometry, cherry pick 1 | shares compounds with ABCB6 inh 2 | K562-ABCB6 porphyrin accumulation, 1 h; active compounds read low | ratio response (% of DMSO), % at 10 µM | 700 tested, under 10 active;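 active = repeat-averaged ratio response below 75% of DMSO, the collection mean minus 3 SD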;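 note: median porphyrin fluorescence at 575 nm with 488 nm excitation from mitochondria; lower ratio means less porphyrin signal so ABCB6 inhibition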
Large screens that a line does not name were inactive (follow-up assays come after a bar, where shown).

COc1ccc(C(C)=O)cc1Cc1c(O)[nH]c(=S)[nH]c1=O	ABCB6 inh 2 65.0 | ABCB6 inh CP1 inactive
COc1ccc(C2=NCC(=O)N(CC(=O)NCc3ccco3)c3sc4c(c32)CCCC4)cc1	none
COc1cccc(N2C(=O)CC(=O)NC2=O)c1	ABCB6 inh 2 71.0 (no result: PolyA inhibitor, GASC-1 inh) | ABCB6 inh CP1 inactive
COc1cccc(C(c2nnnn2Cc2ccccc2)N2CCC(n3c(=O)[nH]c4ccccc43)CC2)c1OC (stereo not drawn)	ABCB6 inh 2 74.0 (no result: PolyA inhibitor, VLA-4 inh, GASC-1 inh) | ABCB6 inh CP1 inactive
O=C(C[N+]12CCC(CC1)C(CO)C2)c1ccc([N+](=O)[O-])cc1 (stereo not drawn)	none
Cc1cc(N2C(=O)CC(N3CCC(n4c(=O)[nH]c5ccccc54)CC3)C2=O)no1 (stereo not drawn)	none
Cc1cc(OCC(=O)NCc2ccncc2)c2c3c(c(=O)oc2c1)CCC3	none
CCOP(=O)(OCC)C(NC(=O)c1ccc(C)cc1)=C(Cl)Cl	none
Cc1[nH]c2ccccc2c1CCCNC1CCCCC1	none
COc1ccc(CCN)cc1OC	none
O=c1[nH]c(=S)n(-c2cccc(Cl)c2)c(O)c1C=NCCN1CCNCC1	none
CCOc1ccc(C(=O)OC2CC3CCC(C2)N3C)cc1 (stereo not drawn)	none | VLA-4 mod pick inactive
Cc1cccc(NC(=O)N2C[C@H]3C[C@@H](C2)c2cccc(=O)n2C3)c1	none (no result: GASC-1 inh)
CN(C)CCOC(=O)c1cn(Cc2ccccc2)c2ccccc12	ABCB6 inh 2 7.0 | ABCB6 inh CP1 inactive
COc1ccc(C(=O)OC2C[C@H]3CC[C@H](C2)N3C)cc1OC (stereo partly drawn)	none (no result: PolyA inhibitor, GASC-1 inh) | VLA-4 mod pick inactive
COC(=O)C1=C(c2ccc(C(C)=O)cc2)C[C@@H]2CC[C@H]1N2C	none (no result: PolyA inhibitor)
CCOc1ccc(C(C)=O)cc1Cc1c(O)[nH]c(=S)[nH]c1=O	PolyA inhibitor inconclusive
CN1C2CCC1CC(OC(=O)c1ccc(Cl)cc1)C2 (stereo not drawn)	none | VLA-4 mod pick inactive
CCCCOP(=O)(CN1CCOCC1)OCCCC	VLA-4 inh 90.9 | VLA-4 mod pick inactive
O=C1CN=C(c2ccc(Br)cc2)c2c(sc3c2CCCC3)N1CCN1CCCCC1	VLA-4 inh 55.1 | VLA-4 mod pick inactive
Cc1nonc1OCCNc1ccc([N+](=O)[O-])c2cccnc12	ABCB6 inh 2 72.0 | ABCB6 inh CP1 inactive
CC(C)CC12CN3CCN(CC(C3)/C1=N/O)C2	none
COc1ccccc1C(=O)C1CCCN(Cc2cnc(C)s2)C1 (stereo not drawn)	none
Cc1cc(OCC(=O)NCc2ccc(S(N)(=O)=O)cc2)c2c3c(c(=O)oc2c1)CCC3	VLA-4 inh 53.1 | VLA-4 mod pick inactive
CN1C2CCC1CC(OC(=O)c1ccc(Cl)cc1)(C(=O)O)C2 (stereo not drawn)	none | VLA-4 mod pick inactive
CCCCn1c(O)c(C=NCCCn2ccnc2)c(=O)[nH]c1=O	none
CCC(=O)c1cn(Cc2ccccc2)c2ccccc12	none
C[N+]1(C)C2CCC1CC(OC(=O)c1ccccc1)C2 (stereo not drawn)	none | VLA-4 mod pick inactive
CC(C)CCCn1c(O)c(/C=C2/C=CC=N2)c(=O)[nH]c1=O	ABCB6 inh 2 70.0 | ABCB6 inh CP1 inactive
NCCc1ccc(OCc2ccccc2)c(OCc2ccccc2)c1	VLA-4 inh 73.6 (no result: PolyA inhibitor) | VLA-4 mod pick inactive
CC(Cc1ccccc1)NC(=O)CN1CCCC1=O (stereo not drawn)	none
